Screening results (PubChem BioAssay)
DUSP3 inh – blocks human VHR1 dual specificity phosphatase; P51452; recombinant VHR phosphatase, pNPP absorbance; inhibition, % at 13.3 µM; hit rate 0.52% among 290,000; in the data active means inhibition above about 50%
Target sequence (P51452 whole entry, looked up): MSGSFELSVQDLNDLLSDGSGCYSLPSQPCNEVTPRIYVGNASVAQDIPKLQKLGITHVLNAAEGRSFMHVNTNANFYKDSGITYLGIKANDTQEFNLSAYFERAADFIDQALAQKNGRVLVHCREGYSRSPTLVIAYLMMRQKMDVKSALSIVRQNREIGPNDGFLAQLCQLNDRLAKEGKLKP
RmlCD inh 1536 – blocks M. tuberculosis RmlC and RmlD coupled enzymes. RmlC+RmlD coupled enzyme assay, percent inhibition; primary screen in compound mixtures. inhibition, % at 3.6 µM. hit rate 0.03% among 160,000. AID 1533; in the data active means inhibition mostly above about 34%, no sharp cut-off
Active calls of the source: *. Only some compounds are listed: those with a hit (about 0.54% of all), similar ones and a draw of the others.

Cc1c(C(=O)NC2CCN(Cc3ccccc3)C2)oc2c(Cl)cccc12 (stereo not drawn) was read as DUSP3 inh 16.
For CC1CCCC(C)N1C(=O)CSc1nc2c(c(=O)n(C)c(=O)n2C)n1C (stereo not drawn) the results were DUSP3 inh -7.
Screening O=c1oc2c(CN3CCOCC3)c(O)ccc2c2ccccc12 returned DUSP3 inh 2.
Screening Cc1c(OCC(=O)NC2CC(C)(C)NC(C)(C)C2)ccc2c1oc(=O)c1ccccc12 returned DUSP3 inh 53*.
O=C(O)c1nn(CCOc2ccc(Cl)cc2Cl)c(=O)c2ccccc12 was read as DUSP3 inh 28.
COc1ccc(NC(=S)NC(=O)C2CCCCC2)cc1 was read as DUSP3 inh -3.
`Cc1c(C(=O)NCC2CCCO2)oc2ccc(S(=O)(=O)N3CCCC3)cc12` (stereo not drawn) gave DUSP3 inh 0 and RmlCD inh 1536 -6.
For COc1ccc(C(=O)Nc2ccc3ccccc3n2)cc1OC the results were DUSP3 inh 18.
For CC(C)N(Cc1nc(-c2ccccc2)no1)C(=O)CN(C)S(=O)(=O)c1ccccc1 the results were DUSP3 inh 17 and RmlCD inh 1536 6.
`CCOC(=O)CNC(=S)N(Cc1ccc(C)cc1)Cc1ccc(C)o1` gave DUSP3 inh -13 and RmlCD inh 1536 -9.
For CCN(CC)S(=O)(=O)c1ccc(Cl)c(NC(=O)CSc2cccc[n+]2[O-])c1 the results were DUSP3 inh 8.
Cc1ccc(C)c(-c2cc(C(=O)N/N=C/c3cccnc3)c3ccccc3n2)c1 was read as DUSP3 inh 22.
For O=C1NN(c2ccc(Br)cc2)C(=O)/C1=C\c1ccc(O)cc1O the results were DUSP3 inh 6.
For CCn1cc(/C=C(\NC(=O)c2ccc(OC)c(OC)c2)C(=O)N2CCN(C)CC2)c2ccccc21 the results were DUSP3 inh 57*.
`COCCNC(=O)c1noc2c1CCc1cc(OC)ccc1-2` gave DUSP3 inh -10 and RmlCD inh 1536 12.
`CCC1CN(C(=O)NCc2ccc(F)cc2)c2cc(Cl)ccc2O1` (stereo not drawn) gave DUSP3 inh 57*.
CC(=O)N/C(=N/c1nc(C)cc(C)n1)Nc1ccc(NC(C)=O)cc1 was read as DUSP3 inh 9 and RmlCD inh 1536 -10.
`CC1CCCN(CCCNC(=O)c2ccc(CS(=O)(=O)Cc3cccc(Cl)c3)o2)C1` (stereo not drawn) gave DUSP3 inh 30.
`CCOc1ccc(N(CC(=O)N2CCN(C(=O)CN(c3ccc(OCC)cc3)S(C)(=O)=O)CC2)S(C)(=O)=O)cc1` gave DUSP3 inh 31.
For CCN1CCc2c(C#N)c(NCc3ccccc3)nc(N(CC)CC)c2C1 the results were DUSP3 inh 56*.
`CCOC(=O)c1[nH]c(C)c(C(=O)OCC(=O)N2CC(=O)Nc3ccccc32)c1C` gave DUSP3 inh 0 and RmlCD inh 1536 0.
`O=C1NN(c2ccc(F)cc2)C(=O)/C1=C/c1cccs1` gave DUSP3 inh 22 and RmlCD inh 1536 6.
For CC1CCCCN1CCCNC(=O)CN1C(=O)c2cccnc2Oc2ccccc21 (stereo not drawn) the results were DUSP3 inh 56*.
Screening CC1SC(c2ccc(Cl)cc2Cl)NC1=O (stereo not drawn) returned DUSP3 inh 57*.
Screening O=c1[nH][nH]c2c(N=Cc3ccccc3O)ccc(F)c12 returned DUSP3 inh 52* and RmlCD inh 1536 -10.
Screening CC1(C)CC(=O)C2=C(C1)Oc1ncn(Cc3ccco3)c(=N)c1C2c1ccccc1 (stereo not drawn) returned DUSP3 inh 40 and RmlCD inh 1536 23.
Screening Cc1nnc(C)n1/N=C/c1cccc([N+](=O)[O-])c1 returned DUSP3 inh 18 and RmlCD inh 1536 27.
CCOC(=O)c1nc(NNC(=O)c2ccc([N+](=O)[O-])cc2)sc1C was read as DUSP3 inh 51*.
Screening Cc1c(Br)c([N+](=O)[O-])nn1CC(=O)Nc1ccc(C(C)C)cc1 returned DUSP3 inh 5 and RmlCD inh 1536 -6.
For Cc1cc(=O)[nH]c(CN2CCC(c3ccccc3)CC2)n1 the results were DUSP3 inh 48 and RmlCD inh 1536 0.
COc1ccccc1Oc1ccnc2cc(Cl)ccc12 was read as DUSP3 inh 58*.
For O=C(Nc1ccccc1OC(F)F)c1ccc(F)cc1 the results were DUSP3 inh -8.
Screening CCOC(=O)CNC(=O)Nc1nnc(-c2ccc(OCC)cc2)o1 returned DUSP3 inh 14 and RmlCD inh 1536 5.
`COc1ccc(CC(NC(C)=O)C(=O)NC2CCN(C(=O)c3ccncc3)CC2)cc1OC` (stereo not drawn) gave DUSP3 inh -5.
Screening COC(CNc1ncnc2c1cnn2C)OC returned DUSP3 inh -7 and RmlCD inh 1536 14.
Screening O=C(O)Cn1c(-c2ccccc2)nc2ccccc21 returned DUSP3 inh 51*.
Screening O=C1NN(c2ccccc2)C(=O)/C1=C/c1ccc(-c2ccc(C(=O)O)cc2)o1 returned DUSP3 inh -4.
CC(C)CNC(=O)CN1c2cccc3cccc(c23)S1(=O)=O was read as DUSP3 inh 17.
Screening COc1ccccc1/C=C\C(=O)NCC(=O)N/N=C/c1ccc(O)cc1O returned DUSP3 inh 56* and RmlCD inh 1536 -6.
`CCCc1cc(=O)oc2cc(OCC(=O)NCc3cccs3)ccc12` gave DUSP3 inh 4 and RmlCD inh 1536 -12.
For CC(C)N(C(=O)Cn1c(SCC(=O)NC2CC2)nc2ccccc21)C(C)C the results were DUSP3 inh 13.
Screening O=C(Nc1nc2ccc(C(=O)N3CCCCC3)cc2s1)C1CCCCC1 returned DUSP3 inh 11 and RmlCD inh 1536 6.
`Cc1csc(NC(=O)CSc2nncc(=O)n2N)n1` gave DUSP3 inh 26 and RmlCD inh 1536 -6.
Cc1c2ccccc2nc2c(F)c(N(C)C)c(F)c(F)c12 was read as DUSP3 inh 21 and RmlCD inh 1536 -19.
For Cc1cc(OCC(=O)NC2CC(C)(C)NC(C)(C)C2)c2c(C)cc(=O)oc2c1 the results were DUSP3 inh 56*.
For O=C(c1cc(-c2ccc(Cl)cc2)n[nH]1)N1CCN(C(=O)c2ccco2)CC1 the results were DUSP3 inh 4.
For CCNC(=O)c1cc2c(=O)n3cccc(C)c3nc2n(CCc2ccccc2)c1=N the results were DUSP3 inh -12 and RmlCD inh 1536 32*.
CCCCCc1c(C)nc(N2CCc3ccccc32)[nH]c1=O was read as DUSP3 inh 53* and RmlCD inh 1536 26.
`COc1ccc(OC)c2[nH]c(C(=O)O)cc12` gave DUSP3 inh -9.
Cc1cc(OCC(=O)NC2CC(C)(C)NC(C)(C)C2)c2c(C)c(C)c(=O)oc2c1 was read as DUSP3 inh 28.
For Cc1ccc(NC(=S)N2CCCCCC2)c(C)c1 the results were DUSP3 inh 53*.
Screening CCn1cc(CNC(=O)c2ccc(C)s2)cn1 returned DUSP3 inh 57* and RmlCD inh 1536 -17.
`CCCn1c(=N)c(C(=O)NCC2CCCO2)cc2c(=O)n3cccc(C)c3nc21` (stereo not drawn) gave DUSP3 inh -10 and RmlCD inh 1536 109*.
Screening COc1cc(/C=N/NC(=O)c2cc[n+]([O-])cc2)cc(OC)c1OC returned DUSP3 inh 56*.
